Reference: PubChem BioAssay AID1159577 (Broad Institute, 2015)
The campaign covered roughly 1,300 compounds. About 240 (18%) were called active. Inconclusive results (about 8%) are left out. How the calls were made is not given here. A selection follows. Entries with a potency or affinity are not part of this list.

Test: toxicity to human hepatoma HepG2 cells – cell-based, cherry-picked samples, cytotoxicity control, dose response (AID 1159577);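 further: 0% = neutral control wells and -100% = positive control wells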
Settings: HepG2 cytotoxicity counterscreen, plate reader; series mostly up to 19.5 µM; activity change, negative = cytotoxicity: at the top concentration

| Structure (SMILES) | activity change, negative = cytotoxicity |
| --- | --- |
| C[C@@H]1CN([C@@H](C)CO)C(=O)c2cccc(NC(=O)Nc3ccccc3)c2O[C@@H]1CN(C)C(=O)Nc1ccc(F)cc1 | 11.6% (inactive) |
| COc1ccc2c3c(n(C)c2c1)[C@@H](CO)N(C(=O)c1ccc(F)cc1)CC31CN(CC2CCOCC2)C1 | -6.16% (inactive) |
| CCCN1C[C@@H](C)[C@H](OC)CN(C)C(=O)c2ccc(NC(=O)c3cccc(F)c3)cc2OC[C@H]1C | 9.31% (inactive) |
| COc1ccc2c3c(n(C)c2c1)[C@@H](CO)N(Cc1ccc(Cl)cc1)CC31CCN(CC2CC2)CC1 | -10.4% (inactive) |
| COc1ccc2c3c(n(C)c2c1)[C@@H](CO)N(C(=O)c1ccccc1)CC31CCN(C(=O)c2ccccc2)CC1 | 6.24% (inactive) |
| COc1ccc2c3c(n(C)c2c1)[C@H](CO)N(Cc1ccccc1F)CC31CCN(CC2CC2)CC1 | -24.4% (inactive) |
| COc1ccc2c3c(n(C)c2c1)[C@@H](CO)N(CC1CCCCC1)CC31CCN(Cc2nccs2)CC1 | 9.04% (inactive) |
| COc1ccc2c3c(n(C)c2c1)[C@H](CO)N(Cc1ccncc1)CC31CCN(C(=O)Cc2ccncc2)CC1 | 9.18% [at 18 µM] (inactive) |
| COc1ccc2c3c(n(C)c2c1)[C@H](CO)N(C(=O)c1ccccc1)CC31CCN(C(=O)c2ccccc2)CC1 | 28.5% (inactive) |
| CCC(=O)N1CCC2(CC1)CN(Cc1cccc(Cl)c1)[C@H](CO)c1c2c2ccc(OC)cc2n1C | -4.12% (inactive) |
| COc1ccc2c3c(n(C)c2c1)[C@@H](CO)N(Cc1ccccc1F)CC31CCN(CC2CC2)CC1 | -22.2% (inactive) |
| COc1ccc(-c2ccccc2[C@H]2[C@@H](CO)N(C(=O)C3CCOCC3)[C@H]2C#N)cc1 | 10.6% (inactive) |
| COc1ccc2c3c(n(C)c2c1)[C@H](CO)N(Cc1cccnc1)CC31CN(C(=O)NC(C)C)C1 | -0.752% (inactive) |
| CC(C)(C)[S@](=O)N1Cc2cc(C(=O)NCCN3CCCCC3)nc(-c3cccc(-c4cccc(C#N)c4)c3)c2[C@@H]1CCO | 2.26% (inactive) |
| C[C@@H]1CN([C@@H](C)CO)S(=O)(=O)c2ccc(C#Cc3ccncc3)cc2O[C@H]1CN(C)S(=O)(=O)c1ccc(F)cc1 | -11% (inactive) |
| OC[C@H]1CC[C@@H]2O[C@H](CCc3ccc(C#CCc4ccccc4)cc3)[C@@H](n3cc(-c4ccccc4)nn3)C[C@@H]2O1 | 12.9% (inactive) |
| O=C(C1CCCC1)N1CC[C@@H]2[C@H]1c1cc(C3=CCCCC3)ccc1N[C@@H]2CO | 6.34% (inactive) |
| Cc1ccc(S(=O)(=O)N(C)C[C@@H]2OCc3ccccc3-c3c(n(C)c4ccccc34)C(=O)N([C@@H](C)CO)C[C@@H]2C)cc1 | -18.7% (inactive) |
| CCCc1cn([C@H]2C[C@@H]3O[C@@H](CO)CC[C@@H]3O[C@@H]2CCc2ccc(-c3ccc(OC)cc3)cc2)nn1 | 3.71% (inactive) |
| COc1cccc(-c2cn(CC[C@@H]3CC[C@H](NS(=O)(=O)c4ccccc4Cl)[C@H](CO)O3)nn2)c1 | -6.11% (inactive) |
| COc1ccc(S(=O)(=O)N[C@@H]2CC[C@H](CCn3cc(-c4ccccc4F)nn3)O[C@@H]2CO)cc1 | -8.13% (inactive) |
| CCCc1cn([C@H]2C[C@@H]3O[C@H](CO)CC[C@@H]3O[C@@H]2CCc2ccc(-c3ccc(OC)cc3)cc2)nn1 | 15.6% (inactive) |

| Structure (SMILES) | activity change, negative = cytotoxicity |
| --- | --- |
| CCC(=O)N1C[C@H](C)[C@H](OC)CN(C)C(=O)c2cc(NC(=O)Nc3cccc(F)c3)ccc2OC[C@@H]1C | 22.1% (inactive) |
| O=C(Nc1cccc(F)c1)N[C@@H]1CC[C@H](CCNS(=O)(=O)c2cccc(Cl)c2)O[C@H]1CO | -6.07% (inactive) |
| C[C@H]1CN([C@@H](C)CO)C(=O)c2c(c3ccccc3n2C)-c2ccccc2CO[C@H]1CN(C)S(=O)(=O)c1ccccc1C#N | -3.86% (inactive) |
| COc1ccc(C#Cc2ccc3c(c2)[C@@H]2[C@@H](CCN2C(=O)C2CCC2)[C@H](CO)N3)cc1 | -13.7% (inactive) |
| O=C(Nc1ccccc1F)N1CCCCN2[C@H](CO)[C@H](c3ccc(C#Cc4cccnc4)cc3)[C@@H]2C1 | 4.47% (inactive) |
| CN1CCCCN2[C@@H](CO)[C@@H](c3ccc(-c4cccnc4)cc3)[C@@H]2C1 | 2.85% (inactive) |
| O=C(Nc1ccccc1F)N1CCCCN2[C@@H](CO)[C@H](c3ccc(C#Cc4cccnc4)cc3)[C@@H]2C1 | 8.61% (inactive) |
| COCC(=O)Nc1ccc2c(c1)C(=O)N(C)C[C@@H](OC)[C@H](C)CN(CC1CCCCC1)[C@@H](C)CO2 | -4.53% (inactive) |
| CCCN1C[C@H](C)[C@@H](OC)CN(C)C(=O)c2cc(NC(=O)Nc3cccc(F)c3)ccc2OC[C@H]1C | 7.72% (inactive) |
| CCC(=O)N[C@H]1C=C[C@H](CC(=O)NCC2CCCCC2)O[C@@H]1CO | 5.5% (inactive) |
| CCC(=O)N1CCC2(CC1)CN(Cc1ccc3c(c1)OCO3)[C@@H](CO)c1c2c2ccc(OC)cc2n1C | 12.7% (inactive) |
| COc1ccc2c3c([nH]c2c1)[C@H](CO)N(Cc1cccc(F)c1)CC31CCN(Cc2ccccn2)CC1 | -28% (inactive) |
| CCCC(=O)Nc1ccc2c(c1)OC[C@@H](C)N(Cc1cc(-c3ccccc3)on1)C[C@@H](C)[C@H](OC)CN(C)C2=O | -15.5% [at 21 µM] (inactive) |
| CCCC(=O)N1CC2(C1)CN(S(=O)(=O)c1ccc(C)cc1)[C@@H](CO)c1[nH]c3cc(OC)ccc3c12 | -15.7% (inactive) |
| COc1cccc(-c2ccc([C@H]3[C@H](CO)N4CCCCN(CC5CC5)C[C@@H]34)cc2)c1 | -8.37% (inactive) |
| COc1cccc(S(=O)(=O)N(C)C[C@@H]2OCc3ccccc3-c3c(n(C)c4ccccc34)C(=O)N([C@H](C)CO)C[C@@H]2C)c1 | -11.8% (inactive) |
| COc1ccc2c3c(n(C)c2c1)[C@H](CO)N(C(=O)Nc1ccc(F)cc1)CC31CCN(C(=O)c2cccnc2)CC1 | -6.19% (inactive) |
| CCCC(=O)Nc1ccc2c(c1)OC[C@@H](C)N(Cc1ccc(F)cc1)C[C@@H](C)[C@H](OC)CN(C)C2=O | 4.46% (inactive) |
| CC=Cc1ccc2n(c1=O)C[C@H]1[C@H](CO)[C@@H](C(=O)N3CCC(Cc4ccccc4)CC3)N(CCC)[C@@H]21 (mixture of isomers) | -3.03% (inactive) |
| C[C@H](CO)N1C[C@H](C)[C@H](CN(C)S(=O)(=O)c2ccc(F)cc2)OCc2ccccc2-c2c(n(C)c3ccccc23)C1=O | 9.68% (inactive) |
| Cc1ccc(-c2ccccc2[C@H]2[C@@H](C#N)N(C(=O)c3cccc(F)c3)[C@H]2CO)cc1 | -17.6% (inactive) |
| C[C@H]1CN([C@@H](C)CO)C(=O)c2c(c3ccccc3n2C)-c2ccccc2CO[C@@H]1CN(C)S(=O)(=O)c1cccc(F)c1 | 15.1% [at 21 µM] (inactive) |
